Compound activity: PubChem, NMMLSC
Sampled rows, rich in hits. Any-hit rate of the full collection: about 2.5%.
MEKK3 PB1 HTS = modulators (inhibitors or enhancers) of MEK5 binding to human MEKK3 PB1 domain | binding response (% of control), % at 10 µM | hit rate 1.4% among 290,000 | bead-based flow cytometry, Alexa488-MEK5 binding to MEKK3; actives lie on both sides; 0 = blocked by unlabeled MEK5, 100 = vehicle;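 active = binding response more than 3 SD above or below the average of its plate-row segment, actives on both sides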;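 also: Alexa488 bead fluorescence after subtracting the streptavidin-only scavenger bead signal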
Target sequence (Q99759 whole entry, looked up, the tested form may be a part): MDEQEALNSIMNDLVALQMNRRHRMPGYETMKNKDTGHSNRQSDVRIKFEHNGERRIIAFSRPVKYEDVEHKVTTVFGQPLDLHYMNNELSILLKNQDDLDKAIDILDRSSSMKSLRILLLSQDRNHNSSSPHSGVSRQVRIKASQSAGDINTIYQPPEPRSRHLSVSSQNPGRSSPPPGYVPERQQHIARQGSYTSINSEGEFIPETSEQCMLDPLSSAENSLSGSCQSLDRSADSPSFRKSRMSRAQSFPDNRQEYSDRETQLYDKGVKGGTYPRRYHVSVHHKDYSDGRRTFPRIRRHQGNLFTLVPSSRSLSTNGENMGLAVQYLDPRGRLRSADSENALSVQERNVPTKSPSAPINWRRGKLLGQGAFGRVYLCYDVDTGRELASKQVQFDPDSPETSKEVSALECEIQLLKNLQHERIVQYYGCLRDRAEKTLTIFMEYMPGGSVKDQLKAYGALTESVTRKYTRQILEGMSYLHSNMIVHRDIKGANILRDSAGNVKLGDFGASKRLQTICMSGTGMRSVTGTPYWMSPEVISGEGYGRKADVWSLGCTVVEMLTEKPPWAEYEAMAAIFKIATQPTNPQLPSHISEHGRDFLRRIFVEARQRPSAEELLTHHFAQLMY
MEKK2wt PB1 HTS = raises or lowers MEK5 binding to wildtype human MEKK2 PB1 domain; bead flow cytometry, Alexa488-MEK5 binding to MEKK2 WT; actives lie on both sides; binding response (% of control), % at 10 µM; hit rate 1.1% among 290,000; AID 1531; in the data active = binding response below about 67% or above about 130%
MEKK2mut PB1 HTS = signal of MEK5 binding to mutant human MEKK2 PB1 domain; AID 1530; hit rate 0.35% among 290,000; bead flow cytometry, Alexa488-MEK5 binding to MEKK2 mutant; percent response, % at 10 µM; in the data active = percent response above about 24%, passing the limit was not always enough
GRK2 aptamer HTS = inhibitors of human GRK2 displacing RNA aptamer; P25098; bead flow cytometry, FAM-aptamer displacement from GRK2; inhibition of aptamer binding, % at 10 µM; hit rate 0.59% among 330,000; AID 488847;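 active = inhibition of aptamer binding above 40%, roughly 3 SD of noise, on plates passing a quality check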;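 also: median bead fluorescence of bound FAM aptamer so fluorescent compounds give negative values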
GRK2 CP1 = confirmation of human GRK2 inhibitors displacing RNA aptamer; shares compounds with GRK2 aptamer HTS; bead-bound GRK2, FAM-aptamer displacement, flow cytometry; aptamer displacement, % at 10 µM; hit rate 4% among 2,000;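 active = aptamer displacement above 40%, near three times the noise of non-fluorescent compounds, on plates passing quality checks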;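 also: negative values mostly reflect intrinsic compound fluorescence rather than true enhancement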
Aptamer quench SP = counter-screen for GRK2 aptamer inhibitors: fluorescent aptamer quenchers; shares compounds with GRK2 aptamer HTS; Carboxyfluorescein RNA aptamer on beads, flow cytometry quenching; active compounds read low; fluorescence response (% of DMSO), % at 10 µM; 2,000 tested, under 10 active; AID 504580;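 active = compounds that quench the bead-bound fluorescent RNA probe, cutting fluorescence to under half of the solvent control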;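 also: counterscreen run without GRK2 so only probe quenching by compound is measured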
GRK2 confirm 2 = human GRK2 inhibition confirmation, cherry pick 2; shares compounds with GRK2 aptamer HTS; inhibition of aptamer binding, % at 10 µM; 360 tested, under 10 active; bead-bound GRK2, FAM-aptamer displacement, flow cytometry;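 active = inhibition of aptamer binding above 40%, about triple the noise seen with nonglowing compounds, on plates passing quality control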;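 also: negative values mostly come from compounds that fluoresce themselves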
FAM quench SP = counter-screen for GRK2 binding hits: quenchers of fluorescent RNA aptamer; shares compounds with GRK2 aptamer HTS; carboxyfluorescein RNA aptamer beads, flow cytometry quenching; active compounds read low; fluorescence response vs DMSO, % at 10 µM; 360 tested, under 10 active; AID 588494;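 active = response vs DMSO under 50%, meaning signal dropped by over half, treated as fluorescence quencher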;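 also: labelled aptamer on streptavidin beads without GRK2 as a quench counter-screen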
Numbers stand for hits; - = inactive; . = not tested or not shown.

SMILES	MEKK3 PB1 HTS	MEKK2wt PB1 HTS	MEKK2mut PB1 HTS	GRK2 aptamer HTS	GRK2 CP1	Aptamer quench SP	others
CCc1ccc(NC(=O)Nc2ccsc2C(=O)OC)cc1	-	-	-	-	.	.
Cc1oc(-c2cccc(Cl)c2)nc1CN1CCCC(C(=O)NCc2ccco2)C1 (stereo not given)	-	-	-	-	-	-
CCOC(=O)c1c(-c2ccc(C)cc2)csc1/N=C/N(C)C	-	-	-	-	.	.
CCCCCC(=O)N1CC2(CC(c3cccc(NC(=O)[C@@H]4CCC(=O)N4)c3)=NO2)C[C@@H]1C(N)=O (stereo not given in full)	-	-	-	-	.	.	GRK2 confirm 2=-;FAM quench SP=-
O=C(CCNC(=O)c1ccc(Cl)cc1)Nc1ncccc1O	-	-	-	77.0	.	.	GRK2 confirm 2=-;FAM quench SP=-
Cc1ccccc1-n1ccnc1SCC(=O)NCC1CCCO1 (stereo not given)	-	-	-	-	.	.
Cc1ccc(S(=O)(=O)N2CCCC2)cc1C(=O)NCC(C)(C)N1CCOCC1	.	.	.	-	.	.
COc1ccc(C(=O)CC(=O)C(=O)Nc2cccc(C(C)=O)c2)cc1	-	-	-	-	.	.
CS(=O)(=O)N1CCN(c2ccc(NC(=O)c3ccc(-c4ccc(Cl)cc4)o3)cc2)CC1	-	-	-	-	.	.
C/C1=C\CCC2C(/C=C(\C)CC1)OC(=O)C2CN1CCCCC1 (stereo not given)	-	-	-	-	.	.
COCCNC(=O)C(OC(=O)c1ccco1)c1ccccc1Cl (stereo not given)	-	-	-	-	.	.
O=C(COC(=O)c1ccc2c(c1)OCCO2)NCCc1ccccc1	.	.	.	-	.	.
CN(Cc1nc2ccccc2[nH]1)C(=O)C1CCC(=O)N(CCc2cccc(F)c2)C1 (stereo not given)	-	-	-	-	-	-
COCCn1c(=O)[nH]c2cc(C(=O)Nc3ccc(OC)c(Cl)c3)ccc2c1=O	-	-	-	57.0	-	-
CCn1cc([N+](=O)[O-])c(=O)c2cc(F)c(N3CCOCC3)cc21	-	-	-	64	-	-
Cc1ccccc1C(=O)N1CCC(C(=O)N(C)CC(=O)Nc2cccc(F)c2)CC1	-	-	-	51	.	.	GRK2 confirm 2=-;FAM quench SP=-
CC1CCC(NC(=O)C2CC(=O)N(c3ccc(Cl)cc3)C2)CC1 (stereo not given)	-	-	-	-	.	.
O=C(CO/N=C/c1ccccc1OC(F)F)N1CCc2ccccc21	-	-	-	-	.	.
COc1cc(NC(=O)Cc2cccc3ccccc23)c(C(=O)O)cc1OC	-	-	-	-	.	.
COc1ccc(N2CCN(CCCn3c(=S)[nH]c4ccccc4c3=O)CC2)cc1	-	-	-	-	-	-
Cc1nnc(Nc2ccc(C(=O)NCCO)cc2)c2ccccc12	-	-	-	49	-	-
CN1CCC(=O)N([C@H](CSc2ccccc2)c2ccccc2)CC1	-	-	-	-	.	.
COc1cc(C(N)=O)cc(Br)c1OCc1ccccc1	-	-	-	100.0	.	.	GRK2 confirm 2=-;FAM quench SP=-
COc1ccc(CCN2CCCn3c2nc2c3c(=O)n(CC(C)C)c(=O)n2C)cc1OC	-	-	-	54.0	-	-
O=C(NC1=NCCS1)C1CCN(S(=O)(=O)c2cc([N+](=O)[O-])ccc2Cl)CC1	.	.	.	-	-	-
SMILES	MEKK3 PB1 HTS	MEKK2wt PB1 HTS	MEKK2mut PB1 HTS	GRK2 aptamer HTS	GRK2 CP1	Aptamer quench SP	others
O=Cc1ccc(Oc2nc(Cl)ncc2F)cc1	-	-	-	-	-	-
Cc1ccc2[nH]c(-c3ccccc3)c(CN(C)C)c(=O)c2c1	-	-	-	-	-	-
CCCC(=O)Nc1nnc(SCC)s1	-	-	-	100.0	.	.	GRK2 confirm 2=-;FAM quench SP=-
Cc1ccc(S(=O)(=O)N2CCOCC2)cc1NC(=O)COC(=O)/C=C/c1ccco1	.	.	.	63	-	-
O=C(COc1coc(CN2CCCc3ccccc32)cc1=O)Nc1ccc([N+](=O)[O-])cc1	.	.	.	62.0	-	-
COc1ccc(S(=O)(=O)N2CCCCC2)cc1NC(=O)CCNC(=O)c1ccc(Cl)cc1	.	.	.	47	-	-	GRK2 confirm 2=-;FAM quench SP=-
O=C(COc1cc(Cl)c(Cl)cc1Cl)N1CCN(c2ccccn2)CC1	-	-	-	95	-	-
CCCc1ccc(OCc2ccc(C(=O)N3CCN(c4ccccn4)CC3)o2)c(OC)c1	-	-	-	47.0	-	-
Cc1cc(NC(=O)Nc2ccc3c(ccn3C)c2)sn1	-	-	-	-	-	-
CNC(=O)CSc1cn(CC(=O)N(C(C)C)C(C)C)c2ccccc12	-	-	-	-	.	.
COC(=O)c1nc(NNC(=O)c2ccccc2)sc1-c1ccccc1	-	-	-	-	.	.
Cc1cccc(C(=O)n2c(=S)nc3ccccn32)c1	-	-	-	49.0	-	-
Cc1c(C)c2ccc(OC(C)C(=O)NC3CCN(Cc4ccccc4)CC3)cc2oc1=O (stereo not given)	-	-	-	-	.	.
NS(=O)(=O)c1ccc(NC(=S)N2CCC(O)CC2)cc1	-	-	-	91.0	-	-
Cc1ncsc1C(=O)Nc1cccc(C(F)(F)F)c1	-	-	-	-	.	.
C=CCN1CCN(C(=O)c2cc3c(s2)CCCC3)CC1	-	-	-	-	.	.
CC1CCCCN1C(=O)Cn1cc(C(=O)c2ccco2)c2ccccc21 (stereo not given)	-	-	-	97.0	-	-
CCOc1ccc(CCNC(=O)COC(=O)COc2ccc(C(=O)CC)cc2)cc1OCC	.	.	.	-	.	.
COc1cccc(CN(C)C(=O)c2ccc(OCC(=O)N3CCOCC3)c(OC)c2)c1	.	.	.	-	.	.
COc1cccc(CCc2nnc(CCC(=O)NC(C)c3c(C)nn(C)c3C)o2)c1 (stereo not given)	-	-	-	-	.	.
Cc1cccc(C)c1NC(=O)COC(=O)c1ccc(N2CCCC2)c([N+](=O)[O-])c1	-	-	-	-	.	.
CCC(CC)C(=O)Nc1ccc(C(=O)c2ccccc2)cc1	-	-	-	61	.	.	GRK2 confirm 2=-;FAM quench SP=-
Cc1ccc(-c2csc3ncn(CC#N)c(=O)c23)cc1C	-	-	-	86	-	-
CCCCn1c(CNC(=O)C(C)(C)C)nc2ccccc21	-	-	-	83	-	-
OCC1CCCN(c2nc(CN3CCCCC3)nc3scc(-c4ccccc4)c23)C1 (stereo not given)	-	-	-	-	-	-
Cc1sc2c(c1C)C(=O)/C(=C\Nc1ccccn1)S(=O)(=O)N2C	-	-	-	57	-	-
CCOc1cc(/C=C/C(=O)OCC(=O)NCC2CCCO2)cc(Cl)c1OC (stereo not given)	.	.	.	-	.	.
